Assay outcomes deposited in PubChem BioAssay by Broad Institute.
FGF22 binding: FGF22 (human) thermal shift binding | recombinant FGF22 thermal shift, SYPRO orange fluorescence; percent of sucrose octasulfate shift, DMSO zero | Q9HCT0 | AID 651658 | activity (Tm shift, normalised), % at 9.99 µM | 1.5% of 340,000 active;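 active means mean Tm shift, scaled 0 neutral to 100 positive control, at about 1.3% or above, every replicate too, limit read from the data; inconclusive means no clear call, values can overlap the other calls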
Target sequence (Q9HCT0 whole entry, looked up): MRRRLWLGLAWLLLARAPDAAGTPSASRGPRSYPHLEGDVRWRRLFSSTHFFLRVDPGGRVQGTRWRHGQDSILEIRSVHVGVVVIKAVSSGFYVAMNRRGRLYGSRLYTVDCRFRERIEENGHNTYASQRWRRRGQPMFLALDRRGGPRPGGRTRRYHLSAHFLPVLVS
DENV2 CPE rescue: DENV2-induced cell death inhibition. AID 651640. 1.7% of 350,000 active. CPE inhibition, % at 9.99 µM. DENV2-infected cells, cytopathic effect rescue, plate reader; in the data active means CPE inhibition above about 20%, passing the limit was not always enough; inconclusive means no clear call, values can overlap the other calls; tested in BHK-21 cells;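 further: 0% = median of neutral control wells and 100% = median of positive control wells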
MLL AF4-AF9 inh: inhibitors of human MLL-AF4/AF9 interaction; P42568; AlphaScreen, biotin-AF4 peptide binding to FLAG-AF9; inhibition, % at 10 µM; 0.47% of 350,000 active; AID 651704;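 active means every replicate reaching a set inhibition limit, whatever the replicate mean, cut at about 25% in these data; inconclusive means mean inhibition reaches that limit but some replicates miss it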;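 further: 0% = plate neutral control median and 100% = total signal loss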
RAD52 anneal inh: RAD52 (human) annealing inhibition; AID 651710; inhibition, % at 18.7 µM; 0.46% of 360,000 active; recombinant RAD52 DNA annealing, FRET fluorescence;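 active means every replicate showing at least 50% inhibition; inconclusive means mean inhibition at least 50% but not in every replicate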
Target sequence (P43351 whole entry, looked up): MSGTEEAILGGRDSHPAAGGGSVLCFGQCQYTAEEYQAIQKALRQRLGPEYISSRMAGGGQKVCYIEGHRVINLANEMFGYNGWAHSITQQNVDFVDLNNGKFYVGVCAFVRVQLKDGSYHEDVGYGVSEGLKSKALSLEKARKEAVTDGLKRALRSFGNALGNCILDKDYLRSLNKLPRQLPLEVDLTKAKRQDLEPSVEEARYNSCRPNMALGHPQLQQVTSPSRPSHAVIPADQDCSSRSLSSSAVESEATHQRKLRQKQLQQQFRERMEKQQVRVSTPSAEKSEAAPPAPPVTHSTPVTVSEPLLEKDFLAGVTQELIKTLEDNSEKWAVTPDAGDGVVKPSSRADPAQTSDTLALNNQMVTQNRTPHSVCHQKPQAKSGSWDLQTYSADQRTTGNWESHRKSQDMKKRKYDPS
ERAP1 HTS inh: blocks human ERAP1 aminopeptidase activity; Q9NZ08; recombinant ERAP1, Leu-AMC fluorescence, 60 min; inhibition, % at 10.7 µM; 0.15% of 340,000 active; AID 652197;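 active means mean replicate inhibition of at least 30%, or all replicates individually reaching that 30% level; inactive means mean below 30% and not every replicate reaching it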;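 further: 0% = neutral control wells and 100% = L-leucinethiol positive control wells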
* marks the source's active call; other numbers are inactive results. In the library only some 4% were active in any assay of this set; here they are far more common.

What do the screens show for `CC(=O)Nc1ccc(SC(Sc2ccc(NC(C)=O)cc2)c2ccccc2)cc1`?
FGF22 binding: 1.4*; DENV2 CPE rescue: -6; MLL AF4-AF9 inh: -6; RAD52 anneal inh: -18; ERAP1 HTS inh: 8

Results for Cc1ccc(NS(=O)(=O)c2ccc(C(=O)OCC(=O)Nc3cc(C)on3)cc2)cc1 ?
FGF22 binding: 43*; DENV2 CPE rescue: 0; MLL AF4-AF9 inh: -1; RAD52 anneal inh: -10; ERAP1 HTS inh: 7

What do the screens show for `C[C@@H]1CN([C@H](C)CO)C(=O)c2cc(NC(=O)Nc3cccc4ccccc34)ccc2O[C@@H]1CN(C)C(=O)Nc1ccc2c(c1)OCO2`?
FGF22 binding: 0; DENV2 CPE rescue: 33*; MLL AF4-AF9 inh: -2; RAD52 anneal inh: 13; ERAP1 HTS inh: 3

What do the screens show for `COc1ccc(Cl)cc1C(=O)NNC(=O)CCNC(=O)c1ccccc1`?
FGF22 binding: 44*; DENV2 CPE rescue: -4; MLL AF4-AF9 inh: 3; RAD52 anneal inh: -7; ERAP1 HTS inh: -1

How did Cc1ccc(S(=O)(=O)N(C)C[C@@H]2Oc3ccc(NC(=O)CCCCCC(=O)Nc4ccccc4N)cc3CC(=O)N([C@H](C)CO)C[C@@H]2C)cc1 do in these assays?
FGF22 binding: 0; DENV2 CPE rescue: 5; MLL AF4-AF9 inh: 3; RAD52 anneal inh: -8; ERAP1 HTS inh: -1

Results for Cn1c(=O)c(C(N)=S)cn(-c2ccccc2)c1=O ?
FGF22 binding: 0; DENV2 CPE rescue: 4; MLL AF4-AF9 inh: -1; RAD52 anneal inh: 2; ERAP1 HTS inh: 1

Results for O=C(C1=C[C@@H](c2ccc3c(c2)Cc2ccccc2-3)C[C@@H](OCCCCO)O1)N1CCCCC1 ?
FGF22 binding: 0; DENV2 CPE rescue: 15; MLL AF4-AF9 inh: -1; RAD52 anneal inh: -4; ERAP1 HTS inh: 2

Results for COc1cccc(-n2c(Cc3cc(=O)[nH]c(=O)[nH]3)nnc2SCC(=O)N2CCCCCC2)c1 ?
FGF22 binding: 0; DENV2 CPE rescue: 69*; MLL AF4-AF9 inh: -2; RAD52 anneal inh: -33; ERAP1 HTS inh: -1

What do the screens show for `COc1cc2ccc(=O)oc2c(O[C@@H]2O[C@H](CO)[C@@H](O)[C@H](O)[C@H]2O)c1O`?
FGF22 binding: 0; DENV2 CPE rescue: 0; MLL AF4-AF9 inh: -4; RAD52 anneal inh: -18; ERAP1 HTS inh: 59*

How did O=C1CN(Cc2ccc(F)cc2)C[C@@H]2[C@@H](c3ccc(-c4cccnc4)cc3)[C@@H](CO)N12 do in these assays?
DENV2 CPE rescue: 2; MLL AF4-AF9 inh: -3; RAD52 anneal inh: 1; ERAP1 HTS inh: 1

Results for C[C@@H]1CN([C@@H](C)CO)C(=O)Cc2cc(NC(=O)C3CCCCC3)ccc2O[C@H]1CN(C)C(=O)Nc1ccc(F)cc1 ?
DENV2 CPE rescue: -3; MLL AF4-AF9 inh: 7; RAD52 anneal inh: 12

How did CCC(=O)N1C[C@H](C)[C@H](OC)CN(C)C(=O)c2cc(NC(=O)NC3CCCC3)ccc2OC[C@H]1C do in these assays?
DENV2 CPE rescue: 4; MLL AF4-AF9 inh: -3; RAD52 anneal inh: -15; ERAP1 HTS inh: 0

How did CCC(=O)N1CC[C@@H]2[C@H]1c1cc(-c3cccc(C#N)c3)ccc1N[C@@H]2CO do in these assays?
FGF22 binding: 0; DENV2 CPE rescue: -3

What do the screens show for `C/C=C/c1cnc2c(c1)C(=O)N([C@@H](C)CO)C[C@@H](C)[C@@H](CN(C)C(=O)C1CCCCC1)O2`?
FGF22 binding: 0; DENV2 CPE rescue: 8; MLL AF4-AF9 inh: 2; RAD52 anneal inh: -1; ERAP1 HTS inh: -1

Results for O=C(C[C@H]1CC[C@@H]2[C@H](COC[C@H](O)CN2C(=O)c2ccc(F)cc2)O1)NCc1cccc(F)c1 ?
FGF22 binding: 1; DENV2 CPE rescue: 9; MLL AF4-AF9 inh: -1; RAD52 anneal inh: -21; ERAP1 HTS inh: -1

How did CCCNC(=O)N1CC2(C1)[C@H](c1ccccc1)[C@H](CO)N2C(=O)C1CCCCC1 do in these assays?
FGF22 binding: 0; DENV2 CPE rescue: 65*; MLL AF4-AF9 inh: -4; RAD52 anneal inh: -2; ERAP1 HTS inh: 0

What do the screens show for `O=C(Nc1cc(F)ccc1F)N1CC(=O)N2[C@H](CO)[C@@H](c3ccc(C#CC4CCCC4)cc3)[C@H]2C1`?
FGF22 binding: 0; DENV2 CPE rescue: 5; MLL AF4-AF9 inh: 4; RAD52 anneal inh: -9; ERAP1 HTS inh: 0

How did Cc1ccc(S(=O)(=O)Nc2ccc3c(c2)CC(=O)N([C@@H](C)CO)C[C@@H](C)[C@H](CN(C)Cc2ccc(-c4ccccc4)cc2)O3)cc1 do in these assays?
FGF22 binding: 0; DENV2 CPE rescue: 15; MLL AF4-AF9 inh: 3; RAD52 anneal inh: 83*; ERAP1 HTS inh: -1

What do the screens show for `COc1ccc(C#Cc2ccc3c(c2)[C@H]2[C@H](CCN2C(=O)c2ccncc2)[C@H](CO)N3)cc1`?
FGF22 binding: 0; DENV2 CPE rescue: -4

Results for C[C@H](CO)N1C[C@H](C)[C@H](CN(C)Cc2ccc(-c3ccccc3)cc2)Oc2ccc(N(C)C)cc2CC1=O ?
FGF22 binding: 0; DENV2 CPE rescue: -5; MLL AF4-AF9 inh: 29*; RAD52 anneal inh: -8; ERAP1 HTS inh: -1

How did Cc1ccc(S(=O)(=O)N2CCCNCC2)cc1 do in these assays?
FGF22 binding: 0; DENV2 CPE rescue: 23*; MLL AF4-AF9 inh: 3; RAD52 anneal inh: -17; ERAP1 HTS inh: 0

How did Cc1ccc(NC2CNC(=O)NC2=O)cc1C (centres undefined) do in these assays?
FGF22 binding: 1; DENV2 CPE rescue: 10; MLL AF4-AF9 inh: -6; RAD52 anneal inh: -19; ERAP1 HTS inh: 2

How did CCn1nnnc1NCc1ccc(OCc2ccc(F)cc2Cl)c(OC)c1 do in these assays?
FGF22 binding: 43*; DENV2 CPE rescue: -1; MLL AF4-AF9 inh: -2; RAD52 anneal inh: -5; ERAP1 HTS inh: 4

How did CC(=O)NC(c1cc(Cl)c2cccnc2c1O)C(C)C (centres undefined) do in these assays?
FGF22 binding: 0; DENV2 CPE rescue: 42*; MLL AF4-AF9 inh: 11; RAD52 anneal inh: -12; ERAP1 HTS inh: -3

What do the screens show for `C[C@H](CO)N1C[C@H](C)[C@@H](CN(C)C(=O)Nc2ccc(F)cc2)Oc2ccc(NS(=O)(=O)c3ccccc3)cc2CC1=O`?
FGF22 binding: 0; DENV2 CPE rescue: 7; MLL AF4-AF9 inh: -1; RAD52 anneal inh: 14; ERAP1 HTS inh: -1

What do the screens show for `Nc1[nH]c(C(=O)c2ccc(Br)cc2)c(-c2c(F)cccc2F)c1C(=O)NCCc1c[nH]c2ccccc12`?
FGF22 binding: 0; DENV2 CPE rescue: 39*; RAD52 anneal inh: 3; ERAP1 HTS inh: -1

How did OC(CCN1CCC2(CC1)OCCO2)C(F)(F)F (centres undefined) do in these assays?
FGF22 binding: 43*; DENV2 CPE rescue: 4; MLL AF4-AF9 inh: -2; RAD52 anneal inh: 6; ERAP1 HTS inh: 3

How did O=C1[C@@H](Oc2ccccc2)[C@@H](c2ccncc2)N1c1ccncc1 do in these assays?
FGF22 binding: 0; DENV2 CPE rescue: 28*; MLL AF4-AF9 inh: 1; RAD52 anneal inh: -39; ERAP1 HTS inh: -2

Results for CN(CC(=O)Nc1cccc([N+](=O)[O-])c1)S(=O)(=O)c1ccccc1 ?
FGF22 binding: 0; DENV2 CPE rescue: 6; MLL AF4-AF9 inh: 3; RAD52 anneal inh: -7
